The results in this text go back to PubChem BioAssay (NCI).

Assay [1] can be described thus: NCI Yeast Anticancer Drug Screen. Data for the rad50 strain (AID 155).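 Further: 0% = growth of vehicle-only cultures of the same strain.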 As to conditions: S. cerevisiae rad50 strain growth inhibition, stronger effect = higher value. The gist of the method:
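Vehicle-treated cultures provide the reference for the growth inhibition reported for compound-exposed, repair-deficient yeast.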

A short description of assay [2]: NCI Yeast Anticancer Drug Screen. Data for the mec2-1 strain (AID 157). As to conditions: S. cerevisiae mec2-1 strain, stronger effect = higher value. Summed up: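 Yeast mec2-1 mutant treated with compound. Readout: growth inhibition vs vehicle controls.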
Assay [3] is described as follows: NCI Yeast Anticancer Drug Screen. Data for the sgs1 mgt1 strain (AID 161).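 Further: 0% = growth of cultures given vehicle only.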 The settings on record: S. cerevisiae sgs1 mgt1 strain, stronger effect = higher value. Summed up:
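Inhibition of yeast growth, normalised to vehicle-treated controls, is reported for a strain bearing genetic alterations in DNA damage repair.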

Assay [4] is described as follows: NCI Yeast Anticancer Drug Screen. Data for the cln2 rad14 strain (AID 165).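 Further: 0% = growth equal to vehicle treated cultures.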 As to conditions: S. cerevisiae cln2 rad14 strain, stronger effect = higher value. Summed up:
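cln2 rad14 yeast strain; compound exposure; growth inhibition read vs vehicle controls.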

A short description of assay [5]: NCI Yeast Anticancer Drug Screen. Data for the bub3 strain (AID 167). As to conditions: S. cerevisiae bub3 mutant strain, stronger effect = higher value. Summed up:
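Mutant yeast screening strain plus compound; vehicle-treated cultures serve as the 0% inhibition reference.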

Assay [6] in a line: NCI Yeast Anticancer Drug Screen. Data for the mlh1 rad18 strain (AID 175). As to conditions: S. cerevisiae mlh1 rad18 strain growth inhibition, stronger effect = higher value. The gist of the method:
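Yeast w/ defined DNA-repair lesions; compound exposure; growth vs vehicle controls → % inhibition.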

[7] abbreviates: at 5.0 µM (retest, dose inferred, filed as 0.5).
[8] abbreviates: at 50.0 µM (retest, dose inferred, filed as 5.0).

“And” between values parts separate entries of the source, which are not always exact repeats. Identical values can stand only once. The panel holds about 79,000 compounds, 15% with a hit somewhere; the sample as a whole holds those more often. Some structures have more than one record in an assay (separate samples or runs), and their calls can disagree. The source made the active and inactive calls. No stated cut-off is given here; in the data, active means growth inhibition above about 70%; inactive means the rest.

On to `CCC[CH2][Sn]1([CH2]CCC)[O]N=C(c2ccccc2)C(c2ccccc2)[O]1` (centres undefined), for which the growth inhibition was 19% (inactive) in assay [1] (setting [7]); 19% (inactive) in assay [1] (setting [8]); 88.4% (active) in assay [1] (at 50.0 µM); 20% (inactive) in assay [2] (setting [7]); 20% (inactive) in assay [2] (setting [8]); 87.8% (active) in assay [2] (at 50.0 µM). Further, the growth inhibition in assay [3] (setting [7]) is -1% (inactive); in assay [3] (setting [8]), -1% (inactive); in assay [3] (at 50.0 µM) it was 89.4% (active); in assay [4] (setting [7]), 8% (inactive); in assay [4] (setting [8]), 8% (inactive); in assay [4] (at 50.0 µM), 79.7% (active). The growth inhibition was 12% (inactive) in assay [5] (setting [7]); 12% (inactive) in assay [5] (setting [8]); 78.8% (active) in assay [5] (at 50.0 µM); 12% (inactive) in assay [6] (setting [7]); 12% (inactive) in assay [6] (setting [8]); 79.9% (active) in assay [6] (at 50.0 µM).

For the molecule `O/N=C(\CC(O)(C(F)(F)F)C(F)(F)F)c1cccc(Cl)c1`, the growth inhibition was 13% (inactive) in assay [1] (setting [7]); 80% (active) in assay [1] (setting [8]); 91% (active) in assay [1] (at 50.0 µM); 17% (inactive) in assay [2] (setting [7]); 98% (active) in assay [2] (setting [8]); 93.6% (active) in assay [2] (at 50.0 µM). The growth inhibition was 10% (inactive) in assay [3] (setting [7]); 97% (active) in assay [3] (setting [8]); 92.8% (active) in assay [3] (at 50.0 µM); 8% (inactive) in assay [4] (setting [7]); 95% (active) in assay [4] (setting [8]); 89% (active) in assay [4] (at 50.0 µM). The growth inhibition in assay [5] (setting [7]) was 14% (inactive); in assay [5] (setting [8]), 97% (active); in assay [5] (at 50.0 µM), 90.5% (active); in assay [6] (setting [7]), 26% (inactive); in assay [6] (setting [8]) it was 97% (active); in assay [6] (at 50.0 µM), 89.3% (active).

`CC(=O)c1ccc2ccc3ccc(O)cc3c2c1`: the growth inhibition was 1% (inactive) in assay [1] (setting [7]); 97% (active) in assay [1] (setting [8]); 88.5% (active) in assay [1] (at 50.0 µM); 11% (inactive) in assay [2] (setting [7]); 97% (active) in assay [2] (setting [8]); 80.5% (active) in assay [2] (at 50.0 µM). The growth inhibition in assay [3] (setting [7]) is 2% (inactive); in assay [3] (setting [8]), 96% (active); in assay [3] (at 50.0 µM), 82.2% (active); in assay [4] (setting [7]), -5% (inactive); in assay [4] (setting [8]), 97% (active); in assay [4] (at 50.0 µM), 72.8% (active). For the same molecule, the growth inhibition in assay [5] (setting [7]) was -27% (inactive); in assay [5] (setting [8]), 98% (active); in assay [5] (at 50.0 µM), 90.2% (active); in assay [6] (setting [7]), 6% (inactive); in assay [6] (setting [8]), 97% (active); in assay [6] (at 50.0 µM), 89.2% (active).

With `CNC(=O)OCCN1c2ccccc2Sc2ccccc21`, the growth inhibition was -22% (inactive) in assay [1] (setting [7]); 93% (active) in assay [1] (setting [8]); 89.5% (active) in assay [1] (at 50.0 µM); -9% (inactive) in assay [2] (setting [7]); 68% (inactive) in assay [2] (setting [8]); 92% (active) in assay [2] (at 50.0 µM). Further, the growth inhibition in assay [3] (setting [7]) is 8% (inactive); in assay [3] (setting [8]), 91% (active); in assay [3] (at 50.0 µM), 93.3% (active); in assay [4] (setting [7]), -1% (inactive); in assay [4] (setting [8]), 82% (active); in assay [4] (at 50.0 µM), 90.3% (active). The growth inhibition was 0% (inactive) in assay [5] (setting [7]); 95% (active) in assay [5] (setting [8]); 92% (active) in assay [5] (at 50.0 µM); -9% (inactive) in assay [6] (setting [7]); 92% (active) in assay [6] (setting [8]); 91.5% (active) in assay [6] (at 50.0 µM).

`Oc1ccc(C(O)(c2ccccc2)c2ccccc2)cc1`: the growth inhibition in assay [1] (setting [7]) is 45% (inactive) and 42% (inactive); in assay [1] (setting [8]), 57% (inactive) and 91% (active); in assay [1] (at 50.0 µM), 88.8% (active) and 71.1% (active); in assay [2] (setting [7]), 51% (inactive) and 25% (inactive); in assay [2] (setting [8]), 59% (inactive) and 89% (active); in assay [2] (at 50.0 µM) it was 91.2% (active) and 89.2% (active). The growth inhibition in assay [3] (setting [7]) was -30% (inactive) and 35% (inactive); in assay [3] (setting [8]) it was 30% (inactive) and 89% (active); in assay [3] (at 50.0 µM), 92% (active) and 48.6% (inactive); in assay [4] (setting [7]), 45% (inactive) and 29% (inactive); in assay [4] (setting [8]) it was 63% (inactive) and 90% (active); in assay [4] (at 50.0 µM) it was 89.9% (active) and 65.8% (inactive). Moreover, the growth inhibition in assay [5] (setting [7]) is 21% (inactive) and 36% (inactive); in assay [5] (setting [8]), 48% (inactive) and 94% (active); in assay [5] (at 50.0 µM), 90.2% (active) and 59.2% (inactive); in assay [6] (setting [7]), 40% (inactive) and 45% (inactive); in assay [6] (setting [8]), 60% (inactive) and 95% (active); in assay [6] (at 50.0 µM), 88.5% (active) and 69.3% (inactive).

For `O=C(NNC(=O)c1ccccc1O)c1ccccc1O`, the growth inhibition is 4% (inactive) in assay [1] (setting [7]); 14% (inactive) in assay [1] (setting [8]); 56.1% (inactive) in assay [1] (at 50.0 µM); 2% (inactive) in assay [2] (setting [7]); 34% (inactive) in assay [2] (setting [8]); 37.3% (inactive) in assay [2] (at 50.0 µM). Further, the growth inhibition in assay [3] (setting [7]) was 8% (inactive); in assay [3] (setting [8]) it was 32% (inactive); in assay [3] (at 50.0 µM), 61% (inactive); in assay [4] (setting [7]), -4% (inactive); in assay [4] (setting [8]) it was -2% (inactive); in assay [4] (at 50.0 µM), 35.9% (inactive). For the same molecule, the growth inhibition in assay [5] (setting [7]) is 2% (inactive); in assay [5] (setting [8]), 19% (inactive); in assay [5] (at 50.0 µM), 74.2% (active); in assay [6] (setting [7]), 5% (inactive); in assay [6] (setting [8]) it was 33% (inactive); in assay [6] (at 50.0 µM), 49.8% (inactive).

As for `c1ccc(-c2conc2-c2ccccc2)cc1`, the growth inhibition in assay [1] (setting [7]) is -22% (inactive); in assay [1] (setting [8]) it was 95% (active); in assay [1] (at 50.0 µM), 60.8% (inactive); in assay [2] (setting [7]), -7% (inactive); in assay [2] (setting [8]), 91% (active); in assay [2] (at 50.0 µM) it was 19.1% (inactive). The growth inhibition in assay [3] (setting [7]) is 9% (inactive); in assay [3] (setting [8]), 90% (active); in assay [3] (at 50.0 µM), 31.4% (inactive); in assay [4] (setting [7]) it was -32% (inactive); in assay [4] (setting [8]), 68% (inactive); in assay [4] (at 50.0 µM) it was -2.5% (inactive). The growth inhibition in assay [5] (setting [7]) is -20% (inactive); in assay [5] (setting [8]), 92% (active); in assay [5] (at 50.0 µM), 54% (inactive); in assay [6] (setting [7]), -10% (inactive); in assay [6] (setting [8]), 95% (active); in assay [6] (at 50.0 µM) it was 71.3% (active).

Regarding `COc1cccc(NC(=S)N2CCCCC2)c1`, the growth inhibition in assay [1] (setting [7]) is -158% (inactive); in assay [1] (setting [8]) it was -160% (inactive); in assay [1] (at 50.0 µM), 38.4% (inactive); in assay [2] (setting [7]), -51% (inactive); in assay [2] (setting [8]), -58% (inactive); in assay [2] (at 50.0 µM) it was -0.45% (inactive). Moreover, the growth inhibition in assay [3] (setting [7]) was -69% (inactive); in assay [3] (setting [8]), -61% (inactive); in assay [3] (at 50.0 µM) it was -8.25% (inactive); in assay [4] (setting [7]), -69% (inactive); in assay [4] (setting [8]), -102% (inactive); in assay [4] (at 50.0 µM), -82.4% (inactive). Further, the growth inhibition was -60% (inactive) in assay [5] (setting [7]); -58% (inactive) in assay [5] (setting [8]); 14.7% (inactive) in assay [5] (at 50.0 µM); -132% (inactive) in assay [6] (setting [7]); -151% (inactive) in assay [6] (setting [8]); 20.9% (inactive) in assay [6] (at 50.0 µM).
